BCR signal inh = blocks chronic active B-cell receptor signaling; AID 493014; 340,000 compounds, 0.05% hits; ABC-DLBCL IkBa-CBG/CBR reporter, luminescence ratio, 4 h; Potency, µM (top dose mostly 46.1 µM), for inactives: top-dose activity change, negative = inhibition, most hits filed as inhibitors; active means well fitted inhibition curve with a large enough effect in the signal ratio, with a control signal flat, not every such curve was filed as active; inconclusive means small, poorly fitted or top-dose-only effect, or effect the other way, or a change in a side signal; the % refers to the signal ratio;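 further: potency means the concentration at half of the fitted maximal effect; plate controls were basal doxycycline-induced cells for no effect and cells given 10 µM MG132 for full effect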
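TMD8 ABC-DLBCL cells carrying doxycycline-inducible green luciferase fused to IkappaBalpha plus unfused red luciferase were exposed to compounds (up to 46 uM) for 4 hrs at 37C. Activity came from the overlap-corrected green/red luminescence ratio.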
IL1B secr inh = blocks inflammasome-driven IL-1 beta release. THP-1 LPS/ATP IL-1B secretion, AlphaLISA, 16 h; stronger effect = lower value. AID 743279. 360,000 compounds, 4.7% hits. activity change, % at 57.5 µM; in the data active means activity change below about -50%; inconclusive means mostly about -30% to -49%; further: on the % scale 0 is the no-effect control and ±100 the full control effect
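THP-1 cells pretreated 1 hr with compounds (up to 57.5 uM final), then stimulated with LPS (250 ng/mL final) plus ATP (1.25 mM final); secreted IL-1B measured by AlphaLISA after 16 hr, decreased signal indicating inhibition.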
SW480 rerep = DNA re-replication induction in SW480 cells; SW480 DNA re-replication, Hoechst DNA content imaging, 48 h; Potency, µM (highest dose often 46.1 µM), inactives show top-dose re-replication activation, most hits filed as activators; 340,000 compounds, 1.8% hits; AID 624297; further: potency means the concentration at half of the fitted maximal effect; % of control where 0% means no effect; nearly all actives have a fitted effect of over 55% in size
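Quantitative HTS format with DMSO vehicle controls; 48 hr drug incubation at 37 C, then 40 min Hoechst staining and scanning imager measurement at 405 nm excitation.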
DT40 TDP1 CPT = growth inhibition of DT40 Tdp1-/-;hTDP1 cells with camptothecin (screen for TDP1 inhibitors); 420,000 compounds, 12% hits; Potency, µM (titrated, usually from 46.2 µM), for the others: at the highest dose activity change, negative = growth inhibition, hits mostly inhibitors; chicken DT40 Tdp1-/-;hTDP1 cells + 20 nM CPT, ATP luminescence, 48 h; AID 686979; further: potency means the concentration at half of the fitted maximal effect; on the % scale 0 is the no-effect control and ±100 the full control effect; nearly all actives have a fitted effect of over 55% in size
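Chicken DT40 Tdp1-/- cells complemented with human TDP1, 400 cells/well, exposed to compounds plus 20 nM camptothecin for at least 48 h at 37 C; viability read as ATP content by CellTiter-Glo luminescence.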
MCF10A rerep = inducers of DNA re-replication in MCF 10A breast cells; Potency, µM (top dose mostly 46.1 µM), for the others: at the highest dose activity, positive = re-replication, most hits filed as activators; MCF 10A DNA re-replication, Hoechst nuclear intensity, 48 h; 350,000 compounds, 2.9% hits; AID 624296; further: potency means the concentration at half of the fitted maximal effect; % of control where 0% means no effect; nearly all actives have a fitted effect of over 50% in size
TDP1 cell noCPT = qHTS for Inhibitors of human tyrosyl-DNA phosphodiesterase 1 (TDP1): qHTS in cells in absence of CPT | 420,000 compounds, 15% hits | DT40 Tdp1-/- hTDP1 cells, no CPT, ATP luminescence, 48 h | Potency, µM (series often up to 46.2 µM), inactives show at the highest dose activity change, negative = growth inhibition, actives largely listed as inhibitors; further: potency means the concentration at half of the fitted maximal effect; on the % scale 0 is the no-effect control and ±100 the full control effect; nearly all actives have a fitted effect of over 55% in size
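Luminescent ATP content (CellTiter-Glo) served as the growth readout. Knockout chicken DT40 cells expressing human TDP1 were exposed to compounds without camptothecin for a minimum 48 hr at 37 °C.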
An asterisk follows results filed as active; ? = inconclusive; / = no result shown. Compounds with a hit are over-represented: about 19% of the library has one in this group of screens. Unless noted, the call rests on the fitted dose curve; in most records, active means well fitted curve in the direction sought with a large enough effect; inconclusive means small, poorly fitted or top-dose-only effect, or another doubt; inactive means no such curve, though single readings can be large; an effect the other way counts as inactive or inconclusive.

SMILES	BCR signal inh	IL1B secr inh	SW480 rerep	DT40 TDP1 CPT	MCF10A rerep	TDP1 cell noCPT
COc1ccccc1NC(=O)CSc1nnnn1-c1ccc(F)cc1	-20.2%	-17.5	-7.0%	-8.3%	-1.2%	-23.9%
CCOC(=O)c1cnn(-c2ccccc2)c1-n1cccc1C(=O)C(=O)Nc1ccccc1C(F)(F)F	0.9%	-0.3	5.1%	?	7.3%	20.6µM*
COc1ccc(Cl)cc1C(=O)NCCS(=O)(=O)N1CCN(c2ccccc2OC)CC1	/	/	/	?	/	18.4µM*
CCOc1cc2[nH]c(=O)n(CCC(=O)N3CCN(c4cccc(Cl)c4)CC3)c(=O)c2cc1OCC	-18.6%	/	/	?	/	?
c1ccc2c(c1)nc(Nc1ccc3c(c1)OCO3)c1nnnn12	?	-11.6	8.7%	?	?	16.4µM*
Cc1cccc(OCCC(=O)Nc2ccc(N3CCOCC3)cc2N2CCOCC2)c1	-2.0%	?	0.5%	-26.5%	0.5%	?
COc1ccc(-c2nc(-c3ccncc3)no2)cc1	?	1.1	-2.2%	-0.5%	?	-21.0%
C[C@H]1COc2cccc(N3CCSCC3)c2S(=O)(=O)N1	/	28.7	/	0.8%	/	-10.9%
CCCCc1ccc(NC(=O)COc2cccc3c(=O)n(C)ccc23)cc1	?	/	/	13µM*	/	18.4µM*
COc1ccc(Cc2nnc(SCC(=O)NC3CCCC3)o2)cc1	?	-6.1	-3.2%	0.3%	-1.0%	-3.9%
COc1ccccc1N1CCN(S(=O)(=O)CCNC(=O)CCc2ccccc2)CC1	/	22.3	/	?	/	16.4µM*
Cc1noc(C)c1CSc1nc2sc3c(c2c(=O)n1C)CCCC3	-0.6%	-25.6	7.7%	11.6µM*	?	?
O=C(CCNS(=O)(=O)c1ccc(Cl)cc1)NCc1cccs1	7.9%	-14.0	-8.3%	?	0.5%	-24.7%
CC(NC(=O)CN1C(=O)NC2(CCCCC2)C1=O)c1ccc(S(N)(=O)=O)cc1 (configuration not stated)	/	8.1	6.51µM*	?	?	-5.1%
CCc1ccc(NC(=O)NCc2ccc3c(c2)OCO3)cc1	?	-8.6	-4.9%	-2.3%	-3.9%	3.5%
CCOC(=O)c1cc(NC(=O)c2ccc(Cl)cc2)c(=O)n2c1oc1ccccc12	/	/	/	-2.1%	/	-0.3%
Cc1cc(Nc2ccc3c(c2)OCCO3)n2nc(C)nc2n1	?	23.2	6.3%	-16.1%	4.3%	-3.3%
CCCCCc1cc(=O)oc2c(C(CCN3CCCC(C)C3)c3ccc(N(C)C)cc3)c(OC)cc(OC)c12 (configuration not stated)	?	-26.3	4.3%	?	10.8%	23.1µM*
Nc1nc2[nH]c(=S)[nH]c2c(=O)[nH]1	/	/	/	2.5%	/	2.4%
CCOC(=O)c1c(-c2ccccc2)csc1NC(=O)C(C)NCCCN1CCOCC1 (configuration not stated)	-6.4%	-53.4*	?	?	5.6%	?
CN(Cc1ccccc1)C(=O)COC(=O)c1cc(Cl)nc(Cl)c1	1.8%	21.5	-4.5%	-4.4%	-1.5%	-3.9%
COc1cccc(CNC(=O)CCc2c(C)nc3c4c(C)cc(C)nc4nn3c2C)c1	/	/	/	?	/	23.1µM*
COc1ccccc1NC(=O)C1=C(C)Nc2nc(SCc3ccccc3Cl)nn2C1c1ccncc1 (configuration not stated)	/	/	/	-1.2%	/	-4.3%
COc1cccc(C(=O)OCC(=O)c2ccc(Br)s2)c1OC	?	8.7	-8.1%	-17.0%	1.1%	0.3%
CCOc1ccccc1CN1CCN(Cc2ccon2)CC1CCO (configuration not stated)	-3.5%	14.0	21.8%	1.2%	-9.7%	1.2%
SMILES	BCR signal inh	IL1B secr inh	SW480 rerep	DT40 TDP1 CPT	MCF10A rerep	TDP1 cell noCPT
COc1ccc(NC(=S)/N=C(\N)Nc2nc(C)c3ccccc3n2)cc1	?	-6.7	-50.1%	?	?	?
COc1ccc(Nc2nc3ccc(Cl)cc3n3nnnc23)cc1OC	/	/	/	?	/	16.4µM*
N#C/C(=C\c1c(N2CCOCC2)nc2ccccn2c1=O)C(=O)NC1CCS(=O)(=O)C1 (configuration not stated)	-2.2%	-16.9	?	-1.3%	5.8µM*	-15.6%
CCC1Oc2ccccc2N(CC(=O)NC2CCCCC2C)C1=O (configuration not stated)	12.1%	7.2	-22.8%	-28.5%	2.4%	-0.3%
CNc1nc(-c2ccc3c(c2)CCN3C(=O)CC(C)(C)C)c(C)s1	-2.3%	-20.4	6.7%	?	3.3%	?
Cc1ccc(CSCCC(=O)NCc2ccc(F)cc2Cl)cc1	?	/	/	0.1%	/	-24.7%
COC(=O)c1ccc(C(c2c(C)n(C)n(-c3ccccc3)c2=O)c2c(C)n(C)n(-c3ccccc3)c2=O)cc1	-0.6%	18.9	0.7%	-11.4%	7.3%	27.2%
C[C@@H]1CN([C@@H](C)CO)S(=O)(=O)c2ccc(Br)cc2O[C@H]1CN(C)C(=O)Nc1ccc(C(F)(F)F)cc1	/	-14.0	/	?	/	?
N#C/C(=C\c1ccc(F)cc1)C(=O)NC1CCS(=O)(=O)C1 (configuration not stated)	-2.7%	17.9	-1.4%	-8.4%	-0.9%	-16.1%
Cc1nn(-c2ccccc2)c(Cl)c1/C=N/NC(=O)c1cccc(S(=O)(=O)N2CCCC2)c1	1.7%	22.0	-1.3%	-27.8%	1.3%	10.3µM*
COc1cc(NS(=O)(=O)c2ccc(NC(=S)NC(=O)CC(C)C)cc2)nc(OC)n1	-2.7%	-16.8	-4.6%	1.4%	7.7%	3.2%
Cn1c(NCCN2CCCC2)nc2cc(-c3ccsc3)sc2c1=O	/	-63.3*	/	20.6µM*	/	14.6µM*
O=c1[nH]cnc2c1ncn2[C@@H]1C[C@@H](O)[C@H](CO)O1	5.2%	3.4	-13.5%	?	6.9%	-26.8%
CCOC(=O)c1cccc(NC(=O)CCc2c(C)nn(-c3ccc(N4CCCC4)nn3)c2C)c1	/	/	/	?	/	20.6µM*

Screening data: PubChem BioAssay, National Center for Advancing Translational Sciences (NCATS)
